PubChem BioAssay (Tox21)
Records with an inconclusive call do not appear. Active and inactive are the calls of the source. Unless noted, calls come from the whole dose curve; as a rule, active = well fitted curve in the direction sought with a large enough effect in the repeat runs; inconclusive = weak or mixed curves; inactive = no such curve, though single readings can be large; an effect the other way counts as inactive or inconclusive.

Assays:
[1] = qHTS assay to identify small molecule HDAC inhibitors - cell viability counter screen (AID 1259365); note: series mostly up to about 92 µM; nearly all actives have a fitted effect of over 50% in size
Procedure, shortened: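 Wild-type HCT-116 cells, 1,500/well, cultured overnight, then compound-treated 2 h at 37 C. Viability measured as ATP luminescence with CellTiter-Glo after 30 min at room temperature.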

[2] = qHTS assay to identify small molecule agonists of the sonic hedgehog signaling (Shh) pathway - cell viability counter screen (AID 1259366); note: nearly all actives have a fitted effect of over 50% in size
Procedure, shortened: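 NIH/3T3-derived Gli1-Luc reporter cells, 2,000 per well, received compound after 4 h and were treated about 23 h at 37C. Viability measured in the same wells by CellTiter-Fluor fluorescence after 1 h.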

[3] = qHTS assay to identify small molecule antagonists of the sonic hedgehog signaling (Shh) pathway - cell viability counter screen (AID 1259367); note: nearly all actives have a fitted effect of over 55% in size
Procedure, shortened: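 Fluorescence read-out (CellTiter-Fluor, 1 hr at 37C) taken after 23 hr compound treatment of 3T3 Gli1-Luc cells stimulated with conditioned medium. Cells were seeded at 2,000 per well and pre-incubated 4 hr.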

[4] = qHTS assay to identify small molecule agonists of the sonic hedgehog signaling (Shh) pathway (AID 1259368; calls by dose curve;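 note: NIH/3T3-derived 3T3Gli1-Luc cells carrying a stable Gli1-driven firefly luciferase reporter; series mostly up to about 92 µM; nearly all actives have a fitted effect of over 15% in size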)
Procedure, shortened: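 Quantitative high-throughput format using a Gli1-driven firefly luciferase reporter line derived from NIH/3T3 cells. After a 24 hr compound treatment at 37 C and 5% CO2, luminescence reported Gli1 response element activity.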

[5] = target: Estrogen receptor beta (Homo sapiens) (UniProt Q92731); assay: qHTS assay to identify small molecule agonists of the estrogen receptor beta (ER-beta) signaling pathway (AID 1259377; active = well fitted activation curve with a large enough effect in the signal ratio in the repeat runs, not every such curve was filed as active; the % refers to the signal ratio)
Estrogen receptor beta (Homo sapiens), sequence (Q92731 whole entry, looked up): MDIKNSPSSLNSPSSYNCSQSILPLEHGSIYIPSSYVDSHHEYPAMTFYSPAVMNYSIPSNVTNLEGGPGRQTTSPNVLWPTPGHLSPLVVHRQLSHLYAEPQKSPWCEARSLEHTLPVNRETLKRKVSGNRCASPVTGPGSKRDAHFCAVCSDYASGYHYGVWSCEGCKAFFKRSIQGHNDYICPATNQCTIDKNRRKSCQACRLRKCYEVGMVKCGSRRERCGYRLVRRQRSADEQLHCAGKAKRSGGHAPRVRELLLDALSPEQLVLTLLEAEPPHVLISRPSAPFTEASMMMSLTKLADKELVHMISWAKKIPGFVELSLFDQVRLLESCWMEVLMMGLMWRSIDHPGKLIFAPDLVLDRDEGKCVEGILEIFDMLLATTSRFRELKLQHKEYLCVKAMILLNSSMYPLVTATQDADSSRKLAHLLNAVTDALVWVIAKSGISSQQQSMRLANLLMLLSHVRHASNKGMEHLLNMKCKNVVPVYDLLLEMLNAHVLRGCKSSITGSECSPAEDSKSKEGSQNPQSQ
Procedure, shortened: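 ER-beta-UAS-bla HEK293T cells in medium with 2% charcoal-stripped FBS were exposed to compounds for 16 h at 37C. Beta-lactamase reporter activity was read as fluorescence after 2 h with LiveBLAzer B/G FRET substrate at room temperature.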

[6] = qHTS assay to identify small molecule agonists of the androgen receptor (AR) signaling pathway in the presence of an antagonist - cell viability counter screen (AID 1259379);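 note: MDA-kb2 human breast cancer cells carrying an MMTV luciferase reporter; series mostly up to about 92 µM; nearly all actives have a fitted effect of over 25% in size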
Procedure, shortened: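 Nilutamide-containing (3.0uM final) MDA-kb2 cultures, 3,000 cells/well, were treated with compounds across 15 concentrations. After 16 hr at 37C with no CO2, cell viability was determined by CellTiter-Fluor fluorescence in the luciferase assay wells.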

[7] = qHTS assay to identify small molecule agonists of the estrogen receptor beta (ER-beta) signaling pathway - cell viability counter screen (AID 1259380); note: nearly all actives have a fitted effect of over 30% in size
Procedure, shortened: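 Steps: plate ER-beta-UAS-bla HEK293T cells, rest 6 hr; add compounds in DMSO; incubate 16 hr at 37C, 5% CO2; add FRET substrate 2 hr; add CellTiter-Glo, wait 30 min at room temperature; read luminescence.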

[8] = target: Estrogen receptor (Homo sapiens) (UniProt P03372); assay: qHTS assay to identify small molecule agonists of the estrogen receptor alpha (ER-alpha) signaling pathway in the presence of an antagonist (AID 1259383; calls by dose curve; note: top concentration of the series differs between compounds; nearly all actives have a fitted effect of over 15% in size)
Estrogen receptor (Homo sapiens), sequence (P03372 whole entry, looked up): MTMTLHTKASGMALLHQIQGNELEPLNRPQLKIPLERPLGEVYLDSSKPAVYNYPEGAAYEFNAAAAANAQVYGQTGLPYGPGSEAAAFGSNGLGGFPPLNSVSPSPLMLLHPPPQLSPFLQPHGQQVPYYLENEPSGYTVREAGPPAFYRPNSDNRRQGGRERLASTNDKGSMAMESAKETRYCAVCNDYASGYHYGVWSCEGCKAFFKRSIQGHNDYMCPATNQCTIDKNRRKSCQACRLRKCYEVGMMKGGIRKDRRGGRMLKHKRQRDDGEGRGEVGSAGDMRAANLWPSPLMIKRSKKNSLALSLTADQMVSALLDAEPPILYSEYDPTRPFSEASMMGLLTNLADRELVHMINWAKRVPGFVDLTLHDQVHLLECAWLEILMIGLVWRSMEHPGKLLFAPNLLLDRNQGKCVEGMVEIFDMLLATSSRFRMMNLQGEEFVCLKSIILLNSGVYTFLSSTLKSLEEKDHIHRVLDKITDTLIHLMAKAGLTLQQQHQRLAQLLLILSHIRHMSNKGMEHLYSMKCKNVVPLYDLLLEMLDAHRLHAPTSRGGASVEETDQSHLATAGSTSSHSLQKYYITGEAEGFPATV
Procedure, shortened: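 Readout was ERE-driven luciferase luminescence in VM7Luc4E2 cells, which express full-length ER-alpha endogenously. Compounds were tested at 15 concentrations for 22hr alongside 10.0nM ICI-182,780 (final concentration).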

[9] = qHTS assay to identify small molecule agonists or antagonists of the thyroid stimulating hormone receptor (TSHR) signaling pathway - wild type cell line counter screen (AID 1259384; calls by dose curve)
Procedure, shortened: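 Wild-type Hek293 cells, 800/well, 18 h at 37C, then compound with Ro20-1724 for 30 min RT. cAMP by HTRF (cAMP-d2/anti-cAMP cryptate), 1 h RT, fluorescence read. 15 concentrations, triplicates.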

[10] = target: Thyrotropin receptor (Homo sapiens) (UniProt P16473); assay: qHTS assay to identify small molecule antagonists of the thyroid stimulating hormone receptor (TSHR) signaling pathway (AID 1259385; calls by dose curve; note: nearly all actives have a fitted effect of over 20% in size)
Thyrotropin receptor (Homo sapiens), sequence (P16473 whole entry, looked up): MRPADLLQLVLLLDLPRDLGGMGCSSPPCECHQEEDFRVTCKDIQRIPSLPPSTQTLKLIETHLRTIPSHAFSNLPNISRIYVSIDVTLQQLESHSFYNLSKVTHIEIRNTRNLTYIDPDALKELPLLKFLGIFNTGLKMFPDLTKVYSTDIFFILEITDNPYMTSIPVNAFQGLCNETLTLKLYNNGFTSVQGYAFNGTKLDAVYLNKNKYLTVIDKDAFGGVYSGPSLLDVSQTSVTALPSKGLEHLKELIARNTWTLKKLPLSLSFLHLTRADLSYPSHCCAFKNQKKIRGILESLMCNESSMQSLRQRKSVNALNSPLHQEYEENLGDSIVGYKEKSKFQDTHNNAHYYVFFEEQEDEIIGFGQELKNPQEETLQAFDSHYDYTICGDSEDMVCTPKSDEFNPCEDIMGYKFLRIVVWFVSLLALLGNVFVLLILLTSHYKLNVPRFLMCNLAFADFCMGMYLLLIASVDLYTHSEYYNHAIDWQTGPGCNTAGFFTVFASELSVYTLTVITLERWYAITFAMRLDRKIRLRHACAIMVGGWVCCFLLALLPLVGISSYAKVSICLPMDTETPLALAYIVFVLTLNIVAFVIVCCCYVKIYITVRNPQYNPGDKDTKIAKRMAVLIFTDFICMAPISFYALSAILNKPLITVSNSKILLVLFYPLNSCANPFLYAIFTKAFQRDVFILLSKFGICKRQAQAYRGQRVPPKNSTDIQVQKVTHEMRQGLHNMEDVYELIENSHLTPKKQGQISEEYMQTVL
Procedure, shortened: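 TSHR-HEK293 cells (800/well) plated 18 h, then compounds with Ro20-1724 and TSH at 1.5 ng/mL final, 30 min at room temperature. cAMP quantified by HTRF (cAMP-d2/anti-cAMP-cryptate, 1 h); 15 concentrations in triplicate.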

[11] = qHTS assay to identify small molecule agonists of the estrogen receptor alpha (ER-alpha) signaling pathway in the presence of an antagonist - cell viability counter screen (AID 1259386);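 note: series mostly up to about 92 µM; cells exposed to compounds for 22 h at 37 °C before the viability read; nearly all actives have a fitted effect of over 30% in size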
Procedure, shortened: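 In this counter screen, compound effects on VM7Luc4E2 viability were tested in the presence of the antagonist ICI-182,780 at 10.0nM final. Compounds were dosed at 15 concentrations, exposure lasted 22hr, and the CellTiter-Fluor signal was read.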

[12] = target: Progesterone receptor (Homo sapiens) (UniProt P06401); assay: qHTS assay to identify small molecule agonists of the progesterone receptor (PR) signaling pathway (AID 1346784; calls by dose curve; note: nearly all actives have a fitted effect of over 30% in size)
Progesterone receptor (Homo sapiens), sequence (P06401 whole entry, looked up): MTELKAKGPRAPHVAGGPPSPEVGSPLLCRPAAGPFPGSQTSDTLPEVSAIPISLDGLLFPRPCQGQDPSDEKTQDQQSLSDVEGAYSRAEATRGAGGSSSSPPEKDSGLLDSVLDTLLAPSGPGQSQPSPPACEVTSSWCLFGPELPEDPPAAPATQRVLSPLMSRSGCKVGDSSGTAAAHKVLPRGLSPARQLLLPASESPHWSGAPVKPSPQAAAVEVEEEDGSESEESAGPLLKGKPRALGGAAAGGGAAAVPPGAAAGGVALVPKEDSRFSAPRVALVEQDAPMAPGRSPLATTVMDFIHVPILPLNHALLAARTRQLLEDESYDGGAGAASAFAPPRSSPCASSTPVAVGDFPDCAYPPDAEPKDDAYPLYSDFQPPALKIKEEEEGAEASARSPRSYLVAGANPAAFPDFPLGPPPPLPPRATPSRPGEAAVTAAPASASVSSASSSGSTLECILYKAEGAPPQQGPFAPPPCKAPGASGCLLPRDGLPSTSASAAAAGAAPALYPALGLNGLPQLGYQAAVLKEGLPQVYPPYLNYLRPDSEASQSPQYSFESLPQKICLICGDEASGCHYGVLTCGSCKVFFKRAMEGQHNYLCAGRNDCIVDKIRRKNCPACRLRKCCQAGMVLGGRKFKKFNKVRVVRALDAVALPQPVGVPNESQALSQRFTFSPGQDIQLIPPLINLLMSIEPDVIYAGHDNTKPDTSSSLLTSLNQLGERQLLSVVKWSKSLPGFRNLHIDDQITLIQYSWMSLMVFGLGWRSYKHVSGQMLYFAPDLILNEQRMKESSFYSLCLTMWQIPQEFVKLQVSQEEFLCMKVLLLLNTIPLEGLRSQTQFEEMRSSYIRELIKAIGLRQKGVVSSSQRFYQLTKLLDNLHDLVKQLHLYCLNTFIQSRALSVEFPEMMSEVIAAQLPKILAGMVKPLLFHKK
Procedure, shortened: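 PR-UAS-bla HEK 293T cells (beta-lactamase reporter under UAS) in 2% charcoal-stripped FBS, dosed with 23 nL compound after 6 hr, incubated 16hr at 37C. LiveBLAzer B/G FRET substrate added, fluorescence read after 2 hours.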

[13] = target: Progesterone receptor (Homo sapiens) (UniProt P06401); assay: qHTS assay to identify small molecule antagonists of the progesterone receptor (PR) signaling pathway (AID 1346795; active = well fitted inhibition curve with a large enough effect in the signal ratio in the repeat runs, not every such curve was filed as active; the % refers to the signal ratio)
Procedure, shortened: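 PR-UAS-bla HEK293T cells with beta-lactamase reporter under UAS control, in 2% charcoal-stripped FBS, treated with compounds plus 1 nM promegestone (R5020, final) for 16 hr at 37C. Read-out: FRET beta-lactamase substrate fluorescence after 2 hr at room temperature.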

[14] = qHTS assay to identify small molecule antagonists of the progesterone receptor (PR) signaling pathway - cell viability counter screen (AID 1346798); note: series mostly up to about 92 µM; nearly all actives have a fitted effect of over 50% in size
Procedure, shortened: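 PR-UAS-bla HEK293T cells, 3,000/well in 2% charcoal-stripped FBS medium, dosed with compounds plus R5020 agonist and incubated 16 h at 37C. Viability then measured in the same wells by CellTiter-Glo luminescence after 30 min at RT.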

[15] = qHTS assay to identify small molecule agonists of the progesterone receptor (PR) signaling pathway - cell viability counter screen (AID 1346799; calls by dose curve; note: nearly all actives have a fitted effect of over 45% in size)
Procedure, shortened: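 Counter screen in the PR-UAS-bla HEK293T wells (2% charcoal-stripped FBS, 16 h compound exposure at 37 C) after the bla read. CellTiter-Glo added, 30 min at room temperature, luminescence read as cell viability.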

[16] = qHTS assay to identify small molecule antagonists of the TGF-beta/Smad signaling pathway - cell viability counter screen (AID 1346824); note: nearly all actives have a fitted effect of over 50% in size
Procedure, shortened: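 SBE-bla HEK 293T cells, incubated overnight, then compound plus 0.25 ng/mL TGF-beta1 (stock added) for 5 hr at 37 C. Viability was read in the same wells by CellTiter-Glo luminescence after 30 min at room temperature.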

[17] = target: Estrogen receptor beta (Homo sapiens) (UniProt Q92731); assay: qHTS assay to identify small molecule antagonists of the estrogen receptor beta (ER-beta) signaling pathway (AID 1259378; active = well fitted inhibition curve with a large enough effect in the signal ratio in the repeat runs, not every such curve was filed as active; the % refers to the signal ratio)
Procedure, shortened: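 ER-beta-UAS-bla HEK293T cells in 2% charcoal-stripped FBS medium treated with compound plus 1nM final 17-beta-estradiol for 16 hr at 37C. Beta-lactamase reporter read by FRET substrate fluorescence after 2 hours at room temperature.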

[18] = qHTS assay to identify small molecule antagonists of the estrogen receptor beta (ER-beta) signaling pathway - cell viability counter screen (AID 1259382); note: series mostly up to about 92 µM; nearly all actives have a fitted effect of over 55% in size
Procedure, shortened: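 Viability is scored by CellTiter-Glo luminescence (30 min, room temperature) in ER-beta-UAS-bla HEK293T wells already read for reporter fluorescence. Compound exposure lasts 16 hr at 37C alongside 1nM 17-beta-estradiol in charcoal-stripped serum medium.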

[19] = target: Androgen receptor (Homo sapiens) (UniProt P10275); assay: qHTS assay to identify small molecule agonists of the androgen receptor (AR) signaling pathway in the presence of an antagonist (AID 1259381; calls by dose curve; note: nearly all actives have a fitted effect of over 15% in size)
Androgen receptor (Homo sapiens), sequence (P10275 whole entry, looked up): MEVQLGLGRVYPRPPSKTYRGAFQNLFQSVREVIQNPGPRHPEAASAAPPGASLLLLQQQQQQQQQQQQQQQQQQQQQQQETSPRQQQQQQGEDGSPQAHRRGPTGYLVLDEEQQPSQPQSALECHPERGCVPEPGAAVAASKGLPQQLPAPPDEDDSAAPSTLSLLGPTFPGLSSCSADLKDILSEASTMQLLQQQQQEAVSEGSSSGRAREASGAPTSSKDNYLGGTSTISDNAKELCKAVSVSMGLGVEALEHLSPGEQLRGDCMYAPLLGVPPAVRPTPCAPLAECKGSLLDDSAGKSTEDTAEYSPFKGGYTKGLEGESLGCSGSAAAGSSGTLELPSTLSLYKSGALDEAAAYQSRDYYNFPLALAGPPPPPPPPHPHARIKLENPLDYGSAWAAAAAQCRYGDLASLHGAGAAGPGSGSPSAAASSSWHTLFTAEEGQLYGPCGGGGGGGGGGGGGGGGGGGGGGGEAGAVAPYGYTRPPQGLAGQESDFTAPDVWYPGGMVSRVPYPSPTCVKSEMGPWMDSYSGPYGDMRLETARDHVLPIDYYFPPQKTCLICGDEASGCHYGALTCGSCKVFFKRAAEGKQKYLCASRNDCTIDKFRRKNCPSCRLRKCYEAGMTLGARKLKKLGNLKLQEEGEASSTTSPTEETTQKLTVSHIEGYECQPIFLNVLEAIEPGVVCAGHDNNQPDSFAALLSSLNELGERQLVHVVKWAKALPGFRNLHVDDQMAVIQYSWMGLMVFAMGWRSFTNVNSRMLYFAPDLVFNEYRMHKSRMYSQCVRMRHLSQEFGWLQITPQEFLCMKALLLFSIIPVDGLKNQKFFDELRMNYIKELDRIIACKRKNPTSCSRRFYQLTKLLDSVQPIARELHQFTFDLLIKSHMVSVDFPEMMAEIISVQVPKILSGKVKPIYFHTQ
Procedure, shortened: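 Reporter-gene luminescence from MDA-kb2 cells exposed 16hr at 37C (0% CO2) to 15-point compound titrations with 3.0uM final nilutamide as AR antagonist.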

[20] = qHTS assay to identify small molecule antagonists of the sonic hedgehog signaling (Shh) pathway (AID 1259369; calls by dose curve; note: nearly all actives have a fitted effect of over 45% in size)
Procedure, shortened: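 Stable Gli1-Luc reporter NIH/3T3 clone; quantitative HTS in stimulated mode with conditioned medium. Luminescence measured after 24hr compound treatment at 37 C.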
% is set by controls: 0 for no effect and ±100 for the full control effect.

C[C@H]1[C@@H](c2ccccc2)NC(=O)N1C
inactive: outcome [1] | outcome [2] | outcome [3] | outcome [4] | Potency [5] | outcome [6] | outcome [7] | Potency [8] | outcome [9] | outcome [10] | outcome [11] | Potency [12] | Potency [13] | outcome [14] | outcome [15] | outcome [16]

CC(C)Nc1ccccc1
inactive: outcome [1] | outcome [2] | outcome [3] | outcome [4] | Potency [5] | Potency [17] | outcome [6] | outcome [7] | outcome [18] | Potency [8] | outcome [9] | outcome [10] | outcome [11] | Potency [12] | Potency [13] | outcome [14] | outcome [15] | outcome [16]

CC(=O)CCC1=C(C)CCCC1(C)C
inactive: outcome [1] | outcome [2] | outcome [3] | outcome [4] | Potency [5] | Potency [17] | outcome [6] | outcome [7] | outcome [9] | outcome [10] | outcome [11] | Potency [12] | outcome [14] | outcome [15] | outcome [16]

N[C@@H](CSCCCO)C(=O)O
inactive: activity change, negative = cytotoxicity [1] -0.57% [at 19 µM] | viability change, negative = cytotoxic [2] -0.254% [at 19 µM] | viability change, negative = cytotoxic [3] 1.48% [at 19 µM] | activity change [4] 0.782% [at 18.9 µM] | activation [5] -2.61% [at 19 µM] | activity, negative = inhibition [17] 0.481% [at 19 µM] | activity change, negative = cytotoxicity [6] -1.46% [at 19 µM] | activity change, negative = cytotoxicity [7] 7.76% [at 19 µM] | activation [19] -0.115% [at 19 µM] | cAMP activity change [9] -1.7% [at 18.9 µM] | activity change, negative = inhibition [10] -0.731% [at 19 µM] | activity change, negative = cytotoxicity [11] -1.24% [at 19 µM] | activation [12] -0.517% [at 19 µM] | activity change, negative = inhibition [13] 8.75% [at 18.9 µM] | activity change, negative = cytotoxicity [14] -3.41% [at 18.9 µM] | activity change, negative = cytotoxicity [15] 4.73% [at 19 µM] | viability change, negative = cytotoxic [16] -0.153% [at 15.8 µM]

CC(=O)O[C@H]1C[C@@H]2CC[C@@]1(C)C2(C)C
inactive: outcome [1] | outcome [2] | outcome [3] | outcome [4] | Potency [5] | Potency [17] | outcome [6] | outcome [7] | outcome [19] | outcome [18] | outcome [10] | outcome [11] | Potency [12] | Potency [13] | outcome [14] | outcome [15] | outcome [16]

CCCc1ccc(O)cc1
inactive: outcome [1] | outcome [2] | outcome [3] | outcome [4] | Potency [5] | Potency [17] | outcome [6] | outcome [7] | Potency [8] | outcome [9] | outcome [10] | outcome [11] | Potency [12] | Potency [13] | outcome [15] | outcome [16]

CC(=O)OC1CCCCC1C(C)(C)C (centres undefined)
inactive: outcome [1] | outcome [3] | outcome [4] | Potency [20] | Potency [5] | Potency [17] | outcome [6] | outcome [7] | outcome [19] | outcome [18] | Potency [8] | outcome [9] | outcome [10] | outcome [11] | Potency [12] | Potency [13] | outcome [14] | outcome [15] | outcome [16]

CC1c2ccccc2CN1NC(=O)c1ccc(Cl)c(S(N)(=O)=O)c1 (centres undefined)
inactive: outcome [1] | outcome [2] | outcome [3] | outcome [4] | Potency [5] | Potency [17] | outcome [6] | outcome [7] | Potency [8] | outcome [9] | outcome [10] | outcome [11] | Potency [12] | Potency [13] | outcome [14] | outcome [16]
